Assay outcomes as filed in PubChem BioAssay.
The entries come from a sample that favours hits as a whole.
Tgondii IFNg: inhibitors of Toxoplasma gondii growth with IFN-gamma | Toxoplasma gondii growth in IFN-gamma-treated host cells; active compounds read low | 3.8% of 69,000 active | activity change, negative = inhibition, % (test concentration not listed) | AID 1259416; in the data active means activity change below about -70%, passing the limit was not always enough;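 further: host cells are HeLa cells infected with Toxoplasma gondii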
* = called active by the depositor; i = inactive.

SMILES | Tgondii IFNg
C[C@@H]1CN([C@H](C)CO)C(=O)CCCn2nncc2CO[C@H]1CN(C)C(=O)c1ccc(N2CCN(C)CC2)cc1 | -26
Cc1oc(-c2ccc(NC(=O)c3cccc(Cl)c3)cc2)nc1Cn1cccn1 | -33
O=C(c1ccc2[nH]c3c(c2c1)CCCC3)N1Cc2cnn(CCO)c2C1 | 22
O=C(c1cc(C(F)(F)F)cc(C(F)(F)F)c1)N1CC=CCC1 | 22
C[C@@H]1CN([C@H](C)CO)C(=O)c2cc(NC(=O)Nc3ccc(C(F)(F)F)cc3)ccc2O[C@@H](C)CCCCO[C@H]1CN(C)S(=O)(=O)c1ccc(Cl)cc1 | 11
C=C[C@@H]1C[C@]1(NC(=O)[C@@H]1C[C@@H](Oc2ncc(OC)c3ccc(Cl)cc23)CN1C(=O)[C@@H](NC(=O)OC(C)(C)C)C(C)(C)C)C(=O)NS(=O)(=O)C1CC1 | -73*
COc1ccc(S(=O)(=O)Nc2ccc3c(c2)C(=O)N([C@H](C)CO)C[C@@H](C)[C@@H](CN(C)Cc2ccc(C(F)(F)F)cc2)OCCCC[C@H](C)O3)cc1 | -120*
Nc1ncnc2c1c(-c1cccc(OCc3ccccc3)c1)cn2C1CC(CN2CCC2)C1 (stereo unspecified) | -85*
COc1cc(OC)c(NC(=O)C2=C(C)C(=O)OC23CCN(Cc2ccccc2)CC3)cc1Cl | -26
CCc1cc(-c2ccc3c(c2)OCCO3)ccc1NC(C)=O | 136
CN(C)c1ccc(NC(=O)c2cccs2)cc1 | 38
COCCN(C)C(=O)c1ccc2onc(-c3coc(-c4cccs4)n3)c2c1 | 9
CNC(=O)[C@@H]1CC2CN(S(=O)(=O)c3ccc(C)c(F)c3)CC2N1C (stereo partly specified) | -93*
C#CC1(OCC(O)CN2CCN(c3cccc(C(F)(F)F)c3)CC2)CCCCC1 (stereo unspecified) | -80*
Cc1ccc2c(c1C)-n1cccc1C1(CCN(C(=O)Cc3ccc(F)cc3)CC1)N2 | -29
CCOc1ccc(CN[C@@H]2CCC[C@H]2Cc2cc(C)no2)cc1Cn1ccnc1 | -45
COc1ccc(CCn2nc(C(=O)N(C)C)c3c2CCN(C(=O)c2cc(-c4ccccc4)n[nH]2)C3)cc1 | 2
Cc1ccoc1C(=O)N1CC[C@H]2[C@@H]1CCN2c1nncs1 | -41
CCO[C@@H]1CCN(C(=O)C(C)C)[C@@H]2CCO[C@H]21 | 82
Cn1cc(CN2CCCN(c3ccc(F)cc3)CC2)cn1 | -14
COc1ncc(-c2c(-c3ccccc3)ncn2CCn2nc(C)c(C)c2C)cn1 | 18
Cc1cc(Nc2cc(N3CCN(C)CC3)nc(/C=C/c3ccccc3)n2)n[nH]1 | -74*
COc1cc(CCC(=O)N2CCC3(CC2)Nc2ccccc2-n2cccc23)cc(OC)c1OC | -20
CO[C@H]1CN(C)C(=O)c2cc(NC(=O)c3cnccn3)ccc2OC[C@@H](C)NC[C@H]1C | 110
CCS(=O)(=O)N1CCC2(CCCN(c3ccc(C)nn3)C2)C1 (stereo unspecified) | 9
SMILES | Tgondii IFNg
COc1nccnc1-c1ccc2c(c1)OCO2 | 10
Cc1ccc(-c2cc(-c3ccccc3)nc(-n3nc(C)cc3C)n2)cc1 | -104*
COc1cc(OC)cc(C(=O)N2CCC3(CC2)Nc2ccc(Cl)cc2-n2cccc23)c1 | -9
O=C(O[C@@H]1Cc2c(O)cc(O)cc2O[C@@H]1c1ccc(O)c(O)c1)c1cc(O)c(O)c(O)c1 | -52
CC(C)CNC(=O)CC1CC2(CCN(CC3CCOCC3)CC2)Oc2ccccc21 (stereo unspecified) | 45
Cc1ccc(C(=O)Sc2nc(-c3ccccc3)[nH]c2S(=O)(=O)c2ccc(C)cc2)cc1 | 12
CC(C)Cc1nc(CN(C)Cc2cc3n(n2)CCCNC3)no1 | 11
CC(=O)N1CCC(C(=O)NCc2ccccc2)(N(C(=O)c2ccc(C)cc2)c2cc(C)cc(C)c2)CC1 | -69
Cc1ccc(-c2cc(O)c3c(c2)CN(C(=O)CCN2CCCO2)CCO3)s1 | -75*
NC(=O)C1CCN(C(=O)c2cc(-c3ccnn3C3CCCC3)n3ccccc23)CC1 | 14
CNC(=O)c1cnn(-c2nc(N)c3ncn([C@@H]4O[C@H](CO)C(O)C4O)c3n2)c1 (stereo partly specified) | 17
Cc1nn(C)c(C)c1CN(C)C(=O)C(C)(C)NS(=O)(=O)c1cccs1 | -2
CCc1nc(OCC(=O)Nc2ccc(C)cc2Br)c2ccccc2n1 | -15
COc1ccc(C2=NN(C(C)=O)C3(CCCC3)O2)cc1OC | 4
CN(Cc1csc(-c2cccs2)n1)Cc1nc(-c2ccc3c(c2)OCO3)no1 | 22
COc1cccc(Nc2ccc3c(C4CCCN4C(=O)NC(C)C)nnn3c2)c1 (stereo unspecified) | 19
Cc1nc(-c2ccc(Cl)cc2)sc1CCNC(=O)c1ccccc1F | -34
C[C@H]1C[C@H]2CN(C(=O)c3ccc4c(c3)OCO4)C[C@H]2O1 | 24
CS(=O)(=O)c1cccc(CNc2nc(Nc3ccc4c(c3)CCC(=O)N4)ncc2C(F)(F)F)c1 | -68
Cc1nc(N2CCN(c3cc(=O)[nH]nc3-c3ccccc3)CC2)c2cnn(C)c2n1 | -84*
Cn1ccnc1SCCn1ccnc1-c1cccc2nonc12 | 0
COC(=O)c1ccccc1NC(=O)COc1nc(C)nc2ccccc12 | 6
N#CCCN(Cc1cccs1)S(=O)(=O)c1ccc2c(c1)CCO2 | -91*
Cc1ccc(C2c3[nH]c4ccccc4c3CCN2C(=O)c2ccccc2Cl)cc1 (stereo unspecified) | -118*
COc1ccc(-c2coc3cc(O)ccc3c2=O)c(O)c1O | 18
SMILES | Tgondii IFNg
COc1ccc(CNC(=O)Cn2ncc3c(N4CCN(C)CC4)ncnc32)cc1 | 0
CC1(C)C(=O)C=C[C@@]2(C)C1C=C[C@]1(C)C2CC[C@@]2(C)[C@H](c3ccoc3)OC(=O)[C@H]3O[C@]321 (stereo partly specified) | -86*
Nc1nc(=O)n([C@H]2C[C@H](O)[C@@H](CO)O2)cc1F | -89*
COc1ccc(CC(C)N2C[C@@H](N)[C@H](c3cn(C)c4cnccc34)C2)cc1OC (stereo partly specified) | 31
COc1ccccc1NC(=O)N1C[C@H](O)COC[C@@H]2O[C@@H](CC(=O)NCCc3ccncc3)CC[C@H]21 | 5
CCOC(=O)Cn1c(C)c(CN2CCCC2c2cc(C(C)C)no2)c2ccccc21 (stereo unspecified) | 1
CCCNC(=O)c1cc(-c2cnc(-c3cccnc3)nc2)cn1C | -91*
CCOc1ccccc1NC(=O)N1CCC2(CC1)Nc1cc(C)ccc1-n1cccc12 | 355
COCCNC(=O)[C@@]12COC[C@@H]1CN(Cc1ccc3ccccc3n1)C2 | 9
CCS(=O)(=O)N1CCn2cc(CNC(=O)c3cccn3C)nc2C1 | 1
COCCN1C(=O)CCc2cc(NS(=O)(=O)c3ccc4c(c3)OCCO4)ccc21 | 88
c1cc2c3c(c1)c1c(n3CCNC2)CCCC1 | 16
COc1ccc(-c2sncc2-c2ccccc2)cc1 | -109*
O=S(=O)(NCCc1ccncc1)c1cc(C(F)(F)F)cc(C(F)(F)F)c1 | 22
CCOC(=O)c1nc(N2CCN(c3ccc(C)cc3C)CC2)c2ccccc2n1 | -30
CN1C(=O)c2cc(NC(=O)Cc3cccs3)ccc2OC[C@H]2O[C@@H](CC(=O)NCC3CCCCC3)CC[C@@H]21 | -23
CN(C)CCNC(=O)c1cc2cc(S(=O)(=O)N(C)C)ccc2n1Cc1ccncc1 | 40
CCOc1ccc(NC(=O)Cn2c(=O)cc(C(=O)NC)c3ccccc32)cc1 | 10
Cc1cccc(NC(=O)C(=O)NCCc2sc(-c3ccc(Cl)cc3)nc2C)c1 | 18
CC(C)C[C@H]1CN(C(=O)c2ccc(=O)n(C)c2)CC[C@@]1(C)O | -2
Cc1ccc2nc(CCc3ccc(NC(=O)CN4C(=O)NC(C)(C)C4=O)cc3)[nH]c2c1 | 25
CC(=O)Nc1ncc(-c2cccc(C3CCCN(C(=O)OC(C)(C)C)C3)n2)s1 (stereo unspecified) | -61
Cc1ccc(NC(=O)Nc2ccc(-c3nc(-c4ccccc4)co3)cc2)cc1 | 24
CCOc1ncccc1-c1cncnc1 | -3
